The results in this text go back to the supplement of paper PMC12632987.

Sequences and labels used below:
B1: LC3A_28_1012 (protein)
chain: MSLIEATKKEAKAAIEEAKKGEDAFLEVTITEEATEEEVKEVLKIIEETAEEISKIPNVKLYVVIDFDGSQEKLDIITDRMEEIEKKYPNVSVVIAYDEK
B2: LC3A_28_1011 (protein)
chain: MSLIEKTKEEAKKAIEEAKKGEDAFLEVEITEEATEEEVKEVLEIIEETAEEISKIENVKLYIVVDFDGDQEKLDLITDGLEEIEEKYPNVSSIIAYDEK
B3: LC3A_28_1155 (protein)
chain: SAEVEEAKKLIDEDAERDKDEEEVYLEVKITSSVTVEEAREIMDHVEEVVEKLKDKKKIYVVVTFEEPVSQEVLDEVLRRAEEIEEKFPNVDVIIALPED
B4: LC3A_28_1147 (protein)
chain: SAEVEAAKKQIDEDAEKDKNEEEVYLNVTITSSMTKEEVEEIMDHVEEVVEKLKDKKKIYVVVTFTEPVSQEVLDTALEKGDEIEKKFPKVDVIVALPEY
B5: LC3A_28_1154 (protein)
chain: SANVEAAKKQIDEDAEKDKDEEEVYLNVTITSEDTVEEAKEIMEHVEEVVEKLKDKKKIYVVITFEEPVSQEVLDTVLEKAEEIEKKFPNVSVIIALPED
B6: LC3A_free_8_2523 (protein)
chain: ASQAFADAAVKILDELEEKLVKLLKEKGASRLDILEAELLVGSIIAEVISLVDESIEAILKSIKEGLEELVEELEEHKEEVTKLANEALKKIEEKAKELK
B7: LC3A_3_1539 (protein)
chain: LEEEIEAALALLREAGASEETLAAFREAAEALLERGYEEALRELIRETRELIDAPSELLLAFFEEVLALVRTSDLSEEELIAEIRRIARTTRNEAEIEEL
B8: LC3A_62_2043 (protein)
chain: MYLATVDVDILAKDEEAAEKIYEEIKKKLEELKKKDPNIKYEVKLDKENKYVSVTVTYEAETLEEAEKKAQEIEDELDEILEKNEDLIKAALISREITKL
B9: LC3A_28_882 (protein)
chain: SKALESAEKALEEVKKAVEAGDKEPLVLEVEAPSDEENTEKFLKLLEELAKEASKLPGVTIIVNIDSSVSQELRDKIIDKAEELEKKYPNVTIIIALPED
B10: LC3A_147_504 (protein)
chain: VKLEVYIDIITKNATEEVKEFVKEIEKELKEKGFEVKVKIKIEKLDEDTDYIEIEIEIKAETEEKAKEAANYIIDKFEEFEEKNKDKILGSLISVEIEKE
B11: LC3A_132_267 (protein)
chain: SEELFEEALEELKEILDKIVDLLKAGKDPSPAITELYNTALEYSEKLSLEETEELVEKTIEYAEKLFAERLDPNDVEARRTLDIIEMLLEGVLIEKELRS
B12: LC3A_132_266 (protein)
chain: SEELFEKALEELKEILDKIVEALKAGEDPSPLINELYEKAKEYAKKLSLEETEKLVEETIEYAEKLFKERLDPNDEEAIRTLDIIEMLLEGVLIEKELES
B13: LC3A_132_308 (protein)
chain: GEELAKKLIEIAKEALRLVKEDDSKEEEVLELLREAKELMEKLAKEASPELAAKTFEEVEEILIEISRLAAKKGWDEVSDEAFALAAEAAQLKSDAKKKL
B14: LC3A_free_46_2355 (protein)
chain: VKAEILIDLLHEDEEVLKKAVEEIKKAAKEIAKKYGLKVEIKEEISKLPDGSYYAEIEITLTGETKEKLEKAVTELINKIDEIAKKYNVAAIISYEIIEE
B15: LC3A_free_46_2426 (protein)
chain: VDIDVDLLLEGDDEEKLKAAVEEIKEAFKKIAEEYNAELEIEVEFSTDPDGNHFAHINIKITSDDLETQQKIANESIDSIDKIAEKYGVSYIISVDIEKK
B16: LC3A_17_554 (protein)
chain: SEELKEEIKRLLEELEALVEELEKYDPEAAKELRKKLEEAKKALEEGDLEEALKILKEVAEEAAERWDSLEHIDPERMSILSMEAEGLLIEALSLEEKLE
B17: LC3A_17_555 (protein)
chain: MEELKKELEELLKELEKLVKELEKYDPEAAKKLKEKLKEAKKALEKGDLKKALKILKEVAEEAAEVFDSLEHIDPELMSILSMEAEGLLIEALSLEEKLE
B18: LC3A_28_1027 (protein)
chain: SAAEKAIEKAREEARKQKAEGKDIYVTIEVTSSTTLEDAKTIVEGIREIVEEFKDEKNINIIIDVERGVSQEVIDTLADGAEEIEKEYPNVNIIIALEEE
B19: LC3A_127_175 (protein)
chain: ELEELLKKLLEVAEELSEELSKPDADLEEIERLVKEAIELAKKALELDPRAEPILEAAEEIKKQLEQYKKAPEEKKEELREHMEMLAESLIIEIESLLLR

Whole data set: some 2,300 sequences, median “median log2 fold change of GCK-ALFA target abundance (FLAG IP / Myc IP barcode read proportion)” near 0.095, cut for the lowest 2% near -0.47. The sample holds the lowest values, similar sequences and a random draw of the others, so the mix is not that of the screen.

In this test the target is MAP1LC3A, Q9H492. Description: median log2 fold change of GCK-ALFA target abundance (FLAG IP / Myc IP barcode read proportion) (log2 ratio); each designed protein is fused to an ALFA-tag nanobody in HEK293 cells to bring the named protein to FLAG-tagged glucokinase (GCK); Myc marks an untargeted standard; higher = target protein stabilised (more abundant). The settings on record: target protein: 3xFLAG-MCP-GCK-ALFA reporter; HEK293 landing pad (RPLP). The method in brief: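 Binders fused to an ALFA nanobody were recombined as a library into HEK293 landing-pad cells, which were induced with 2 μg mL^−1 doxycycline and then transfected to express a FLAG-tagged target and a Myc-tagged standard. After 48 h, circular RNA barcodes recovered by anti-FLAG and anti-Myc immunoprecipitation of lysates were reverse transcribed, amplified and sequenced. Each binder's target abundance is the median log2 ratio of FLAG to Myc barcode read proportions, from barcodes present at ≥10^−7 in both replicates, binders carrying ≥3 barcodes per replicate, a 10^−6 pseudocount and pooled replicates.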
As for B1, the “median log2 fold change” value is -0.527.
Under B2 stands -0.21; under B3, -0.446; under B4, -0.475.
Take B5: the “median log2 fold change” value is -0.142.
Under B6 stands -0.0394; under B7, 0.318; under B8, 0.16.
Consider B9, for which the “median log2 fold change” value is -0.094.
Under B10 stands -0.32.
Under B11 stands -0.528.
Regarding B12, the “median log2 fold change” value was 0.165.
Under B13 stands 0.14.
Then B14, with -0.335; and B15, with 0.0526.
In the case of B16, the “median log2 fold change” value stood at 0.24.
Under B17 stands -0.476.
Then B18, with 0.173; and B19, with 0.0944.
